The Inhibition is how much of the control response was suppressed.

Holding throughout (type): functional
The subject of assay [1] is Plasmodium falciparum. Nature of the assay: GSK_TCMDC: Inhibition of Plasmodium falciparum 3D7 in whole red blood cells, using parasite LDH activity as an index of growth. Test compounds present at 2uM.
Assay [2] concerns Plasmodium falciparum. Nature of the assay: GSK_TCMDC: Inhibition of Plasmodium falciparum Dd2 in whole red blood cells, using parasite LDH activity as an index of growth. Test compounds present at 2uM.
A further assay has as its system HepG2. Nature of the assay: GSK_TCMDC: Percent inhibition of human HepG2 cell line. Test compounds present at 10uM.

For the molecule `O=C(c1ccc(Cl)cc1Cl)N1CCCC(C(F)(F)F)C1` (configuration not stated), the Inhibition in the assay with Plasmodium falciparum [1] is on record as 95%; with Plasmodium falciparum [2] it was 47%; in the assay with HepG2, 6%.

Consider `Cc1ccc(Nc2nc3cc(N(C)c4ccnc(Nc5cccc(CCS(C)(=O)=O)c5)n4)ccc3n2C)cc1.O=C(O)C(F)(F)F`, for which the values for the Inhibition in the assay on Plasmodium falciparum [1], in the assay with Plasmodium falciparum [2] and in the assay with HepG2 were 99%, 73% and 78%, respectively.

As for `CCN1CCN(CCCNc2c3ccccc3nc3ccccc23)CC1.Cl`, the Inhibition in the assay with Plasmodium falciparum [1] came to 100%; in the assay on Plasmodium falciparum [2], 3%; in the assay with HepG2 it was 44%.

`Cc1cc(N)cc2nc(-c3ccc(N)cc3)[nH]c12`: the Inhibition was 96% in the assay on Plasmodium falciparum [1], 75% in the assay on Plasmodium falciparum [2] and 0% in the assay on HepG2.

For `CCN(CC)CCNc1ccnc2[nH]c3ccc(I)cc3c12`, the Inhibition is on record as 100% in the assay with Plasmodium falciparum [1], 95% with Plasmodium falciparum [2] and 14% in the assay with HepG2.

With `Nc1ccc2nc(C=Cc3ccc(Cl)cc3)[nH]c2c1`, the Inhibition in the assay with Plasmodium falciparum [1] was found to be 91%; in the assay on Plasmodium falciparum [2], 83%; in the assay with HepG2, 19%.

For the molecule `CCCCCOc1ccc(C(=NC)N(CCCCC)CCCCC)c2ccccc12.I`, the Inhibition in the assay with Plasmodium falciparum [1] amounted to 96%; in the assay with Plasmodium falciparum [2] it was 80%; in the assay with HepG2, 70%.

Take `Cl.c1ccc(-c2nc3ccccc3[nH]2)c(Nc2ccnc3cc(-c4nccs4)ccc23)c1`: the values for the Inhibition in the assay on Plasmodium falciparum [1], in the assay with Plasmodium falciparum [2] and in the assay with HepG2 were 100%, 98% and 0%, respectively.

On to `O=C(NC1CC1)c1cnc(N2CCC(Oc3ccc(Cl)cc3)CC2)c(Cl)c1`, for which the Inhibition in the assay on Plasmodium falciparum [1] is recorded as 86%; with Plasmodium falciparum [2], 75%; in the assay on HepG2 it was 12%.

`COc1c(Br)cc(Br)cc1-c1ccc(CN2CC3CCC2CC3)[nH]1.Cl`: the Inhibition in the assay with Plasmodium falciparum [1] is recorded as 98%; in the assay on Plasmodium falciparum [2], 100%; in the assay on HepG2, 91%.

For the molecule `CCCCNC(=O)[C@@H](NC(=O)c1ccc(O)c(-c2ccc(Cl)c(Cl)c2)c1)C(C)C`, the Inhibition in the assay with Plasmodium falciparum [1] is reported as 97%; in the assay with Plasmodium falciparum [2], 98%; with HepG2, 0%.

As to `C(=C(c1cccs1)c1cccs1)c1ccc(CNC2CCN(Cc3ccccc3)CC2)cc1.Cl`, the Inhibition in the assay with Plasmodium falciparum [1] was determined as 98%; in the assay on Plasmodium falciparum [2], 21%; in the assay with HepG2 it was 40%.

In the case of `O=C(Nc1ccccc1Cl)N(Cc1cc(Cl)cc(Cl)c1)CC(O)COc1ccc(Cl)c(F)c1` (configuration not stated), the Inhibition in the assay with Plasmodium falciparum [1] was found to be 93%; in the assay with Plasmodium falciparum [2], 17%; in the assay on HepG2, 0%.

Consider `Cc1cc(N[C@@H](Cc2ccccc2)C(=O)NCc2cccs2)nc(NCCc2ccccc2)n1.O=C(O)C(F)(F)F`, for which the Inhibition is recorded as 92% in the assay with Plasmodium falciparum [1], 61% with Plasmodium falciparum [2] and 6% in the assay with HepG2.

In the case of `CC(=O)Nc1ccc(S(=O)(=O)Nc2ccc(Nc3nc(C)cc(N(C)C)n3)cc2)cc1`, the Inhibition in the assay on Plasmodium falciparum [1] is reported as 100%; with Plasmodium falciparum [2], 22%; in the assay on HepG2 it was 0%.

For the molecule `CON=Cc1ccn(-c2ccc(O)c3c2C[C@H]2C[C@H]4[C@H](N(C)C)C(O)=C(C(N)=O)C(=O)[C@@]4(O)C(O)=C2C3=O)c1.O=S(=O)(O)O`, the values for the Inhibition in the assay with Plasmodium falciparum [1], in the assay with Plasmodium falciparum [2] and in the assay with HepG2 were 96%, 70% and 3%, respectively.

With `O=S(=O)(c1ccc2cc[nH]c2c1)N1CCC[C@@H]1CCN1CCC(c2c[nH]c3cnccc23)CC1`, the Inhibition in the assay on Plasmodium falciparum [1] is recorded as 95%; in the assay on Plasmodium falciparum [2], 0%; with HepG2, 13%.

Take `CN(C)CCOc1ccc(/C(=C(/CCCn2ccnc2)c2ccccc2)c2ccc(O)cc2)cc1`: the figures for the Inhibition in the assay with Plasmodium falciparum [1], in the assay on Plasmodium falciparum [2] and in the assay on HepG2 were 100%, 99% and 13%, respectively.

Take `Cl.Oc1ccccc1Nc1nc(NCc2ccco2)c2ccccc2n1`: the Inhibition in the assay on Plasmodium falciparum [1] is recorded as 99%; with Plasmodium falciparum [2], 71%; in the assay on HepG2, 0%.

Consider `CN1CCN(c2ccc(-c3cccc(NC(=O)c4ccc5ccccc5c4)c3)nn2)CC1`, for which the values for the Inhibition in the assay with Plasmodium falciparum [1], with Plasmodium falciparum [2] and in the assay with HepG2 were 94%, 26% and 17%, respectively.

With `CCOc1cc(C(=O)Nc2ccc3nc(N(CC)CC)cc(C)c3c2)cc(OCC)c1OCC`, the Inhibition in the assay with Plasmodium falciparum [1] is listed as 98%; in the assay with Plasmodium falciparum [2], 9%; in the assay with HepG2 it was 16%.

As for `Cc1cc(-c2ccc(CNCCc3cccs3)cc2)ccc1S(=O)(=O)NCc1ccccc1.O=C(O)C(F)(F)F`, the Inhibition with Plasmodium falciparum [1] is 94%; with Plasmodium falciparum [2], 0%; in the assay on HepG2 it was 28%.

Regarding `COc1ccc(S(=O)(=O)Nc2ccc(C(=O)NCc3ccccc3C(F)(F)F)cc2)cc1N1CCN(CC2CC2)CC1.O=C(O)C(F)(F)F`, the values for the Inhibition in the assay on Plasmodium falciparum [1], with Plasmodium falciparum [2] and in the assay on HepG2 were 92%, 5% and 27%, respectively.

Regarding `Cc1cccc2nc(-c3ccc(-c4cccc(NC(=O)CCc5c[nH]cn5)c4)s3)[nH]c12`, the Inhibition was determined as 94% with Plasmodium falciparum [1], 70% in the assay with Plasmodium falciparum [2] and 2% with HepG2.

As to `O=C(Nc1ccc(N2CCN(Cc3cccc(F)c3)CC2)cc1)c1cccs1.O=C(O)C(F)(F)F`, the Inhibition with Plasmodium falciparum [1] is given as 95%; with Plasmodium falciparum [2], 92%; in the assay on HepG2, 0%.

Take `CCN1CCC(NCc2ccc(-c3ccc(Cl)s3)cc2)CC1`: the Inhibition is recorded as 96% with Plasmodium falciparum [1], 23% in the assay with Plasmodium falciparum [2] and 42% in the assay on HepG2.

Regarding `COc1cc2nc(SCCCC#N)n(C3CCCCCC3)c(=N)c2cc1OC`, the Inhibition in the assay on Plasmodium falciparum [1] amounted to 89%; with Plasmodium falciparum [2] it was 9%; with HepG2, 0%.

As for `CC(C)C(=O)NC(c1ccc(Cl)cc1)c1ccc2cccnc2c1O` (configuration not stated), the values for the Inhibition in the assay with Plasmodium falciparum [1], in the assay on Plasmodium falciparum [2] and with HepG2 were 91%, 70% and 53%, respectively.

Consider `c1ccc(Oc2ccc(Nc3ccnc4cc(-c5ccc(CN6CCOCC6)o5)ccc34)cc2)nc1`, for which the Inhibition with Plasmodium falciparum [1] came to 92%; in the assay on Plasmodium falciparum [2], 73%; in the assay on HepG2 it was 5%.

Source of the values: ChEMBL document CHEMBL1157539, “Thousands of chemical starting points for antimalarial lead identification” (Nature, 2010).
